According to PubChem BioAssay (EPA / NIEHS):
Records with an inconclusive call do not appear. Some structures have more than one record in an assay (separate samples or runs), and their calls can disagree. The source made the active and inactive calls. How the source made its calls: active means hit-call score of the fitted dose curve at least 0.9, where 1 is the maximum; inconclusive means response in the unintended direction; inactive means score below 0.9.

Legend:
[1] = test system: guinea pig Leukotriene B4 Receptor (LTB4), gene 100379538; assay: NVS_GPCR_gLTB4: NovaScreen (NVS) G Protein-Coupled Receptor Assay for guinea pig Leukotriene B4 Receptor (LTB4) (AID 2283247)
Summary of the method: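 Membranes from guinea pig spleen incubated 2 h with radioligand and compound; bound counts measured by filtration and scintillation. Screened first at 25 uM in duplicate, then actives titrated to a 50 uM top concentration relative to DMSO.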

[2] = molecular target: human Serotonin, 5-Hydroxytryptamine Receptor 5A (5HT5A), HTR5A (gene 3361) (UniProt P47898); assay: NVS_GPCR_h5HT5A: NovaScreen (NVS) G Protein-Coupled Receptor Assay for human Serotonin, 5-Hydroxytryptamine Receptor 5A (5HT5A) (AID 2283251)
Summary of the method: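 Membranes from HEK293 cells, radioligand binding read by filtration and scintillation after 1 h. Single-concentration duplicate testing at 25 uM, then concentration-response for actives; positive-direction fitting relative to DMSO.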

[3] = molecular target: guinea pig Opioid, Kappa 1 Receptor (OpiateK), OPRK1 (gene 100135587) (UniProt P41144); assay: NVS_GPCR_gOpiateK: NovaScreen (NVS) G Protein-Coupled Receptor Assay for guinea pig Opioid, Kappa 1 Receptor (OpiateK) (AID 2283252);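 further: radioligand displacement from kappa opioid receptor in guinea pig cerebellar membranes; active means reduced radioligand binding relative to DMSO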
Summary of the method: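 Radioligand competition binding using guinea pig cerebellum membrane fraction; 2 h exposure; filter radiodetection. Single concentration 25 uM (duplicate), follow-up concentration-response for actives.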

[4] = molecular target: rat Monoamine Oxidase, MAO-B, Central (MAOBC), Maob (gene 25750) (UniProt P19643); assay: NVS_ENZ_rMAOBC: NovaScreen (NVS) Enzymatic Assay for rat Monoamine Oxidase, MAO-B, Central (MAOBC) (AID 2283238)
Summary of the method: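 Here MAO-B activity in rat brain preparations is quantified radiometrically, counts taken at 1.17 hours. Concentration-response runs reach 50 uM, with plate controls, and values are fitted as loss of signal from the DMSO baseline.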

[5] = molecular target: rat Monoamine Oxidase, MAO-B, Peripheral (MAOBP), Maob (gene 25750) (UniProt P19643); assay: NVS_ENZ_rMAOBP: NovaScreen (NVS) Enzymatic Assay for rat Monoamine Oxidase, MAO-B, Peripheral (MAOBP) (AID 2283242)
[6] = test system: rat Monoamine Oxidase, MAO-A, Central (MAOAC), gene 29253; assay: NVS_ENZ_rMAOAC: NovaScreen (NVS) Enzymatic Assay for rat Monoamine Oxidase, MAO-A, Central (MAOAC) (AID 2283243);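 further: potency refers to inhibition seen as signal drop below DMSO baseline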
Summary of the method: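 Single-concentration duplicate testing at 25 uM, then concentration-response for actives, in a lysate-based radiodetection MAO-A activity assay from rat brain. Enzyme activity measured 1.5 hours post-dosing; DMSO served as negative control and baseline.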

[7] = molecular target: rat Constitutive Nitric Oxide Synthase (CNOS), Nos1 (gene 24598) (UniProt P29476); assay: NVS_ENZ_rCNOS: NovaScreen (NVS) Enzymatic Assay for rat Constitutive Nitric Oxide Synthase (CNOS) (AID 2283236)
Summary of the method: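 Single 25 uM duplicate screen, then concentration series to 50 uM for chemicals meeting threshold. Rat brain membrane-derived CNOS activity detected radiometrically by filtration and scintillation counting, 1 h after compound addition; DMSO as baseline.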

[8] = molecular target: human Vascular Endothelial Growth Factor Receptor 2 (VEGFR2), KDR (gene 3791) (UniProt P35968); assay: NVS_ENZ_hVEGFR2: NovaScreen (NVS) Enzymatic Assay for human Vascular Endothelial Growth Factor Receptor 2 (VEGFR2) (AID 2283230)
Summary of the method: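 Cell-free recombinant VEGFR2 kinase, fluorescent substrate with electrophoretic mobility-shift separation; read 1 h after dosing. Screened at 25 uM in duplicate, hits to concentration-response up to 50 uM; loss-of-signal versus DMSO.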

[9] = molecular target: sheep Cyclooxygenase-1 (Cox1), PTGS1 (gene 443551) (UniProt P05979); assay: NVS_ENZ_oCOX1: NovaScreen (NVS) Enzymatic Assay for sheep Cyclooxygenase-1 (Cox1) (AID 2283239);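 further: actives reduce cyclooxygenase activity so potencies are for inhibitors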
Summary of the method: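 COX1 from ovine seminal vesicles, activity read colorimetrically about 0.66 h after dosing. Primary screen in duplicate at 25 uM; actives retested in concentration series; loss of signal fitted versus DMSO.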

[10] = molecular target: Adenosine receptor A1 (Bos taurus) (UniProt P28190); assay: NVS_GPCR_bAdoR_NonSelective: NovaScreen (NVS) G Protein-Coupled Receptor Assay for bovine Adenosine Receptor (AdoR), Non-selective Binding (AID 2283244)
Summary of the method: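 Cell-free binding with membranes from bovine striatum: radioligand displaced by test chemical, read after 1 h by filtration and scintillation. Single-point 25 uM duplicate primary, 50 uM top concentration in follow-up curves, DMSO baseline.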

[11] = molecular target: human Serotonin, 5-Hydroxytryptamine Receptor 2A (5HT2A), HTR2A (gene 3356) (UniProt P28223); assay: NVS_GPCR_h5HT2A: NovaScreen (NVS) G Protein-Coupled Receptor Assay for human Serotonin, 5-Hydroxytryptamine Receptor 2A (5HT2A) (AID 2283249)
Summary of the method: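 Radioligand displacement on human cortex tissue extract, counted by filtration and scintillation 1.5 h post-dosing. Initial single-concentration screen at 25 uM in duplicate, concentration series in follow-up; DMSO as baseline.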

[12] = test system: guinea pig Muscarinic, Peripheral (Mperiperal) Receptor, Non-selective Binding, gene 100379235; assay: NVS_GPCR_gMPeripheral_NonSelective: NovaScreen (NVS) G Protein-Coupled Receptor Assay for guinea pig Muscarinic, Peripheral (Mperiperal) Receptor, Non-selective Binding (AID 2283250)
Summary of the method: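 Screened in duplicate at 25 uM, hits retested in concentration series to 50 uM max, using bladder membrane radioligand displacement from guinea pig. Filtration and scintillation counting 1 h post-dose, fitted relative to DMSO.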

[13] = molecular target: sheep Cyclooxygenase-2 (Cox2), PTGS2 (gene 443460) (UniProt P79208); assay: NVS_ENZ_oCOX2: NovaScreen (NVS) Enzymatic Assay for sheep Cyclooxygenase-2 (Cox2) (AID 2283231)
Summary of the method: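 Colorimetric absorbance read-out of COX activity, taken 0.66 hour post-dosing, using native protein from sheep placenta. Single-concentration duplicate screen (25 uM), then singleton concentration-response up to 50 uM for actives.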

[14] = molecular target: guinea pig Leukotriene D4 Receptor (LTD4), CYSLTR1 (gene 100135514) (UniProt Q2NNR5); assay: NVS_GPCR_gLTD4: NovaScreen (NVS) G Protein-Coupled Receptor Assay for guinea pig Leukotriene D4 Receptor (LTD4) (AID 2283248)
Summary of the method: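 Guinea pig lung membrane preparation; bound radioligand measured by filter scintillation after 1 h, loss of signal versus DMSO marking displacement. Compounds tested at 25 uM in duplicate, hits retested to max 50 uM.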

[15] = NVS_GPCR_bNPY_NonSelective: NovaScreen (NVS) G Protein-Coupled Receptor Assay for bovine Neuropeptide Y (NPY) Receptor, Non-selective Binding (AID 2283245)
Summary of the method: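 Displacement of radioligand from bovine hippocampal membrane receptors, read by filtration and scintillation counting after 1 hour. Concentration-response to a top of 50 uM followed a 25 uM duplicate primary screen. Loss of signal versus DMSO.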

[16] = molecular target: rat Adenylate Cyclase, Forskolin Stimulated, Adcy5 (gene 64532) (UniProt Q04400); assay: NVS_ENZ_rACFSKBinding: NovaScreen (NVS) Enzymatic Assay for rat Adenylate Cyclase, Forskolin Stimulated (AID 2283232)
Summary of the method: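 Chemicals were first tested at 25 uM in duplicate, then hits run as concentration series with top concentration 50 uM. Enzyme source was rat forebrain membranes; radiometric filter read-out after 1 h, referenced to DMSO.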

Sequence of human Serotonin, 5-Hydroxytryptamine Receptor 5A (5HT5A), HTR5A (gene 3361) (P47898 whole entry, looked up): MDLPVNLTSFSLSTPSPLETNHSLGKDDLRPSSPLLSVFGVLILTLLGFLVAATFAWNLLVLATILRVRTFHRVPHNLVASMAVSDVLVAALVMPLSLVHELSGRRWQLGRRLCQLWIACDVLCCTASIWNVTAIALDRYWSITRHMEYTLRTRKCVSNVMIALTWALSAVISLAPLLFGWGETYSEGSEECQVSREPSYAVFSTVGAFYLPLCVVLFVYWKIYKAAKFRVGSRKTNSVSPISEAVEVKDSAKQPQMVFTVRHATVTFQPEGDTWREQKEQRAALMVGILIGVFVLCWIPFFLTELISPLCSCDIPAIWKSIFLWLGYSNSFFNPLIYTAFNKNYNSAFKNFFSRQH
Sequence of human Vascular Endothelial Growth Factor Receptor 2 (VEGFR2), KDR (gene 3791) (P35968 whole entry, looked up): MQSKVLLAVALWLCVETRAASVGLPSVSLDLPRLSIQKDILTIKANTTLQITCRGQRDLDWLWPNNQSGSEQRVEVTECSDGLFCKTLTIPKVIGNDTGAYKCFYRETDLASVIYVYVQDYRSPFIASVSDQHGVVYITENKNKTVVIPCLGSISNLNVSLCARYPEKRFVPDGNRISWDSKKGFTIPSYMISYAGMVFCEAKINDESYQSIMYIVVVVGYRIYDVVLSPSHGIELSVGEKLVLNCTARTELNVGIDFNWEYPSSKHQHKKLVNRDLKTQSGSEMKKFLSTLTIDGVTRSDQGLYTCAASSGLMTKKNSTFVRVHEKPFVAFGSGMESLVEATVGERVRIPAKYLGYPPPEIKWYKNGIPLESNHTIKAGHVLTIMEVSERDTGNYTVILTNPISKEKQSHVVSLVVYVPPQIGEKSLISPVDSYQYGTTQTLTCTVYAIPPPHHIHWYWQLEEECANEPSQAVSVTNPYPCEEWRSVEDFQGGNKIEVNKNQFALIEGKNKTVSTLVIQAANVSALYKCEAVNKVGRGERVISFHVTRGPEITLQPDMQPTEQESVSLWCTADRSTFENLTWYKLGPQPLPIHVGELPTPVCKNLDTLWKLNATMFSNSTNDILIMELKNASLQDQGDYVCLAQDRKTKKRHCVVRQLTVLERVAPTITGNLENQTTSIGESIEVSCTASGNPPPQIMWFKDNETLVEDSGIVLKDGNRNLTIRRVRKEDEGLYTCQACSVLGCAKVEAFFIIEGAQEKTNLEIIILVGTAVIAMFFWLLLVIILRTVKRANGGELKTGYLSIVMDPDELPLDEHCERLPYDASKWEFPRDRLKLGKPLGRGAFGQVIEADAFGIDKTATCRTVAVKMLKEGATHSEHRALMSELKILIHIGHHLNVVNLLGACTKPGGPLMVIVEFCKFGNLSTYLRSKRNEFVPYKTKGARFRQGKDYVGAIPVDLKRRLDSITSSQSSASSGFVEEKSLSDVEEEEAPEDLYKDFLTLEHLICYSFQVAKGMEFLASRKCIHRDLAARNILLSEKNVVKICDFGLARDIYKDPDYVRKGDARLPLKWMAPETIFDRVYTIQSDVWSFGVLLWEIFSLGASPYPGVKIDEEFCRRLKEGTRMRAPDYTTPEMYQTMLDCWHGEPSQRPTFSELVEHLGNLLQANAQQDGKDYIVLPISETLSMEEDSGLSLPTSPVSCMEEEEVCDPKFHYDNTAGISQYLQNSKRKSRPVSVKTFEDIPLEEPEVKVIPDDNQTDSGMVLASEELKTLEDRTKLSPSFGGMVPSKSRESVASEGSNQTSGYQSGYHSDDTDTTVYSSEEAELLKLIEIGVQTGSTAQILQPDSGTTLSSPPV
Sequence of sheep Cyclooxygenase-1 (Cox1), PTGS1 (gene 443551) (P05979 whole entry, looked up): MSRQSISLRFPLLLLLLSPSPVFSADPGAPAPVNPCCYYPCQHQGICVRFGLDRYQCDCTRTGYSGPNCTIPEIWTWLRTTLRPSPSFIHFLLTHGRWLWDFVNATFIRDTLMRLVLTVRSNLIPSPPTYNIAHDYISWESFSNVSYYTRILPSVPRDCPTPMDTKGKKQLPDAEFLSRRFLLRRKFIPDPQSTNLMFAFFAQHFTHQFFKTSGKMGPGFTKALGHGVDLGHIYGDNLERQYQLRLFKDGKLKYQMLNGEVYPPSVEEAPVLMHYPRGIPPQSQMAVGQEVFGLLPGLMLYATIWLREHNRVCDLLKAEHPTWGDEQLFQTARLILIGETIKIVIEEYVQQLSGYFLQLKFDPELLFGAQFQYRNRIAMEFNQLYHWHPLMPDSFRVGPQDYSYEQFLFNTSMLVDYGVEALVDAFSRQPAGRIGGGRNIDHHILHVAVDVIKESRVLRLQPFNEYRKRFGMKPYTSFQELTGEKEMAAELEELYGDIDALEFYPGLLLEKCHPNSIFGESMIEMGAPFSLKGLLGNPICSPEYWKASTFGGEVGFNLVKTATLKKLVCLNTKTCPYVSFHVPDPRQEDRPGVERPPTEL
Sequence of guinea pig Opioid, Kappa 1 Receptor (OpiateK), OPRK1 (gene 100135587) (P41144 whole entry, looked up): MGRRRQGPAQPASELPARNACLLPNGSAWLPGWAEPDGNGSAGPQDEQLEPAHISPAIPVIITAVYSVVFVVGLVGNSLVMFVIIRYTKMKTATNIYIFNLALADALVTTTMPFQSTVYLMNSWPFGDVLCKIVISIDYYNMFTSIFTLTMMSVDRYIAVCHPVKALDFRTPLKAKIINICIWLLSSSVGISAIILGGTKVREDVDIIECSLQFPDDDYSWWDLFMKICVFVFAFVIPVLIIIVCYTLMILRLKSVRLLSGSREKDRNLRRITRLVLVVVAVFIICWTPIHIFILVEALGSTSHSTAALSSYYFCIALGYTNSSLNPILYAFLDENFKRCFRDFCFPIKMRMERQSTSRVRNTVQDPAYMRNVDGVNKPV
Sequence of Adenosine receptor A1 (Bos taurus) (P28190 whole entry, looked up): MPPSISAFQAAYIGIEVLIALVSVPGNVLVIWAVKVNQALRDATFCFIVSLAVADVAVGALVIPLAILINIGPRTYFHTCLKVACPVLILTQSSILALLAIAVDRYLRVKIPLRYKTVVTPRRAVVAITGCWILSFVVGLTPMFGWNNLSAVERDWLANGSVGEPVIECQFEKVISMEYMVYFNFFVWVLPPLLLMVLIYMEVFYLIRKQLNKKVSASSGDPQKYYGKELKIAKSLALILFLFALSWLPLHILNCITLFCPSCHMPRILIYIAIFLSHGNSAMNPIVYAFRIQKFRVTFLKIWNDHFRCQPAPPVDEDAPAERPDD
Sequence of rat Monoamine Oxidase, MAO-B, Central (MAOBC), Maob (gene 25750) (P19643 whole entry, looked up): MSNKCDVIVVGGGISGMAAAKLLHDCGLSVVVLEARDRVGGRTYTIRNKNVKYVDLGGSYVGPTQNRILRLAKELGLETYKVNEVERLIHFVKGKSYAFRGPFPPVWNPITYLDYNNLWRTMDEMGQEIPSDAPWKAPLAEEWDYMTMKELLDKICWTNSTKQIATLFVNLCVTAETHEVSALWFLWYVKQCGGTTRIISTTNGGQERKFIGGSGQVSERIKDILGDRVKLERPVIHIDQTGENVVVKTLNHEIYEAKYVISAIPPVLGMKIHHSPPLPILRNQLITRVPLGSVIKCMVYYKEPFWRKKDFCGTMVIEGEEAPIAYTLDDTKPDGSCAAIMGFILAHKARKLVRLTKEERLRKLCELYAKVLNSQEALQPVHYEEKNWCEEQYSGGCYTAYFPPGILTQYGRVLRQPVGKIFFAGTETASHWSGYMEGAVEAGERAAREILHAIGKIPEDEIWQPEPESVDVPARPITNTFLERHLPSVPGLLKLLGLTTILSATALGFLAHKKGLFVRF
Sequence of sheep Cyclooxygenase-2 (Cox2), PTGS2 (gene 443460) (P79208 whole entry, looked up): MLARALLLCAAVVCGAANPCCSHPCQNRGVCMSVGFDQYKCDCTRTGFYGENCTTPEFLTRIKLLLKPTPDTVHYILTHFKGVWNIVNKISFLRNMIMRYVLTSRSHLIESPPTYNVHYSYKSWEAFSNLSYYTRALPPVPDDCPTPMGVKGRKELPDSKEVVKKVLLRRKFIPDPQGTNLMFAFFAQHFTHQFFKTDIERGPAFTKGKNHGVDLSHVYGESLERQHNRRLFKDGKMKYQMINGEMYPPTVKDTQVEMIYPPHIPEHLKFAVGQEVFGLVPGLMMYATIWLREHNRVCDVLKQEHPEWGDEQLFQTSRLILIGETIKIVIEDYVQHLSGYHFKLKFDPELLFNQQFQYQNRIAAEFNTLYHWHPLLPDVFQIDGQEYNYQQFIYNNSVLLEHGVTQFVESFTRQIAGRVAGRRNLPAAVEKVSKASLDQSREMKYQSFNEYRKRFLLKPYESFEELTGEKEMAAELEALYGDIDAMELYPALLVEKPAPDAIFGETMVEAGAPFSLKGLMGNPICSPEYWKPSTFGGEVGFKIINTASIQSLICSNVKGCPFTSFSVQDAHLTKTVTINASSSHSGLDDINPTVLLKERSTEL
Sequence of guinea pig Leukotriene D4 Receptor (LTD4), CYSLTR1 (gene 100135514) (Q2NNR5 whole entry, looked up): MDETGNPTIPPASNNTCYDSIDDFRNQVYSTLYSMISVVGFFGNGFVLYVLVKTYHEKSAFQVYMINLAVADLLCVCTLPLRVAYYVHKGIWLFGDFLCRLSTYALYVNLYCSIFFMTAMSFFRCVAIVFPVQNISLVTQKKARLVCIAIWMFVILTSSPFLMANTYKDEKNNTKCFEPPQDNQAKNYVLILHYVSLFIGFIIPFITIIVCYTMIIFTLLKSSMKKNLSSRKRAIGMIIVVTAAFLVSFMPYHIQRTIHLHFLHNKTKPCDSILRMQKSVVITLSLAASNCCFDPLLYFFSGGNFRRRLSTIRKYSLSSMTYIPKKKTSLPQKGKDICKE
Sequence of rat Monoamine Oxidase, MAO-B, Peripheral (MAOBP), Maob (gene 25750) (P19643 whole entry, looked up): as the sequence (P19643 whole entry, looked up) above

Q: With CCC(C)(c1ccc(O)cc1)c1ccc(O)cc1 as the molecule, how does the AC50 [1] read?
A: 6.38 µM (active)

Q: What about the AC50 [2] of the same molecule?
A: 13.4 µM (active)

Q: What about the outcome [3] of the same molecule?
A: inactive

Q: For CC(C)(O)C(=O)Nc1ccc([N+](=O)[O-])c(C(F)(F)F)c1, which AC50 [4] is on record?
A: 12.1 µM (active)

Q: What about the outcome [5] of the same molecule?
A: inactive

Q: What about the outcome [3] of the same molecule?
A: inactive

Q: For Oc1ccc(Cl)cc1Cl, which AC50 [4] is on record?
A: 7.6 µM (active)

Q: And the outcome [6]?
A: inactive

Q: For CN(C)c1nc(=O)n(C2CCCCC2)c(=O)n1C, which outcome [7] is on record?
A: inactive

Q: Which outcome [8] does the source give for Clc1ccc(C(c2ccccc2Cl)C(Cl)(Cl)Cl)cc1 (stereo unspecified) here?
A: inactive

Q: What about the outcome [9] of the same molecule?
A: inactive

Q: For Cc1ccccc1O, which outcome [10] is on record?
A: inactive

Q: Which outcome [9] does the source give for CCCCCCCCCc1ccc(O)cc1 here?
A: inactive

Q: For CCCN(CCC)N=O, which outcome [8] is on record?
A: inactive

Q: With Nc1ccc(-c2ccc(N)cc2)cc1 as the molecule, how does the AC50 [6] read?
A: 16.6 µM (active)

Q: Which results are given for Oc1ccc(C(c2ccc(O)cc2)(C(F)(F)F)C(F)(F)F)cc1?
A: AC50 [1]: 0.436 µM (active); AC50 [11]: 10.4 µM (active); AC50 [12]: 13.6 µM (active); AC50 [2]: 8.39 µM (active); AC50 [3]: 14 µM (active)

Q: Which results are given for Clc1ccc(Cl)cc1?
A: AC50 [13]: 15.8 µM (active); outcome [10]: inactive

Q: For Oc1c(Cl)c(Cl)c(Cl)c(Cl)c1Cl, which AC50 [6] is on record?
A: 15.5 µM (active)

Q: And the outcome [10]?
A: inactive

Q: What about the outcome [14] of the same molecule?
A: inactive

Q: And the AC50 [3]?
A: 12.6 µM (active)

Q: What about the outcome [3] of the same molecule?
A: inactive

Q: With N#Cc1ccc(N(CC(N)=O)CC(F)(F)F)cc1C(F)(F)F as the molecule, how does the AC50 [13] read?
A: 6.58 µM (active)

Q: What does the source list for O=C(O)C(F)(F)C(F)(F)C(F)(F)C(F)(F)C(F)(F)C(F)(F)C(F)(F)C(F)(F)F?
A: AC50 [1]: 25 µM (active); outcome [14]: inactive; AC50 [2]: 17.7 µM (active)

Q: Which outcome [15] does the source give for CO/C=C(/C(=O)OC)c1ccccc1COc1cccc(C(F)(F)F)n1 here?
A: inactive

Q: Which results are given for ClC(Cl)=C(c1ccc(Cl)cc1)c1ccc(Cl)cc1?
A: outcome [8]: inactive; outcome [9]: inactive

Q: Which results are given for CC(C)(c1ccccc1)c1ccc(O)cc1?
A: outcome [8]: inactive; outcome [16]: inactive; outcome [4]: inactive; outcome [5]: inactive; AC50 [1]: 7.09 µM (active); AC50 [2]: 25 µM (active)

Q: Which AC50 [10] does the source give for NS(=O)(=O)C(F)(F)C(F)(F)C(F)(F)C(F)(F)C(F)(F)C(F)(F)C(F)(F)C(F)(F)F here?
A: 13.1 µM (active)
